Data as given in PMC11062922 (Nature Chemical Biology, 2023).
Where two headings read alike, the source gives them in different places.

How the values were obtained:
Design in all cases: species or system human, MV4-11 + K-562 + COLO205 + SK-N-BE2 + OVCAR-8
CDC42BPA = details: read-out: apparent Kd; compound concentrations: 100 nM and 1000 nM (sheet 'Samples'), CATDS: 1.08451954536147E-2; n = 1
CDC42BPG = details: read-out: apparent Kd; compound concentrations: 100 nM and 1000 nM (sheet 'Samples'), CATDS: 2.2022337119778398E-2; n = 1
MTOR = details: read-out: apparent Kd, n = 1
PRKG1 = details: read-out: apparent Kd; compound concentrations: 100 nM and 1000 nM (sheet 'Samples'), CATDS: 9.7555331639362503E-2; n = 1
ROCK1 = details: read-out: apparent Kd; compound concentrations: 100 nM and 1000 nM (sheet 'Samples'), CATDS: 3.6596827517009503E-2; n = 1
AXL = details: read-out: apparent Kd, n = 1
CSK = details: read-out: apparent Kd, n = 1
EPHA1 = details: read-out: apparent Kd, n = 1
EPHB3 = details: read-out: apparent Kd, n = 1
FRK = details: read-out: apparent Kd, n = 1
FYN = details: read-out: apparent Kd, n = 1
LYN = details: read-out: apparent Kd, n = 1
ULK1 = details: read-out: apparent Kd, n = 1
PIK3CG = details: read-out: apparent Kd; compound concentrations:100 nM and 1000 nM (sheet 'Samples'); n = 1
[1] = compound concentrations:100 nM and 1000 nM (sheet 'Samples')

## CN(c1ccc(NC(=O)Nc2cccc(Cl)c2)cc1)c1ccnc(N)n1.Cl [GW830707A]
CDC42BPA
  potency estimated from few doses: 1270 nM
CDC42BPG
  potency estimated from few doses: 40.9 nM
MTOR; compound concentrations: 100 nM and 1000 nM (sheet 'Samples'), CATDS: 2.8595787466671799E-2
  potency estimated from few doses: 22.6 nM
PRKG1
  potency estimated from few doses: 3.28 nM
ROCK1
  potency estimated from few doses: 14.2 nM

## Clc1cc(Cl)cc(Nc2ccnc(Nc3cc(Cl)cc(Cl)c3)n2)c1 [GSK175726A]
AXL; compound concentrations: 100 nM and 1000 nM (sheet 'Samples'), CATDS: 8.4752300032334103E-3
  potency estimated from few doses: 1710 nM
CSK; compound concentrations: 100 nM and 1000 nM (sheet 'Samples'), CATDS: 1.17668577174877E-2
  potency estimated from few doses: 462 nM
EPHA1; compound concentrations: 100 nM and 1000 nM (sheet 'Samples'), CATDS: 1.41379738320296E-2
  potency estimated from few doses: 280 nM
EPHB3; compound concentrations: 100 nM and 1000 nM (sheet 'Samples'), CATDS: 8.8361902766531698E-3
  potency estimated from few doses: 1370 nM
FRK; compound concentrations: 100 nM and 1000 nM (sheet 'Samples'), CATDS: 1.3675373024535401E-2
  potency estimated from few doses: 305 nM
FYN; compound concentrations: 100 nM and 1000 nM (sheet 'Samples'), CATDS: 1.87889991520305E-2
  potency estimated from few doses: 150 nM
LYN; compound concentrations: 100 nM and 1000 nM (sheet 'Samples'), CATDS: 1.7701594212269099E-2
  potency estimated from few doses: 169 nM
MTOR; compound concentrations: 100 nM and 1000 nM (sheet 'Samples'), CATDS: 1.7554405068834999E-2
  potency estimated from few doses: 172 nM
ULK1; compound concentrations: 100 nM and 1000 nM (sheet 'Samples'), CATDS: 8.5136949732422407E-3
  potency estimated from few doses: 1670 nM

## CN1C[C@@H]2Cn3c(c(C4=C(c5cn(C)c6ccccc56)C(=O)NC4=O)c4ccccc43)C[C@H]2C1.Cl [RO0320234-001]
AXL; [1]
  potency estimated from few doses: 1340 nM
CSK; [1]
  potency estimated from few doses: 552 nM
EPHA1; [1]
  potency estimated from few doses: 368 nM
EPHB3; [1]
  potency estimated from few doses: 1030 nM
FRK; [1]
  potency estimated from few doses: 290 nM
FYN; [1]
  potency estimated from few doses: 209 nM
LYN; [1]
  potency estimated from few doses: 158 nM
MTOR; [1]
  potency estimated from few doses: 186 nM
PIK3CG
  potency estimated from few doses: 1400 nM
ULK1; [1]
  potency estimated from few doses: 768 nM

## CNC(=O)c1ccccc1Nc1nc(Nc2ccc(N3CCOCC3)cc2)ncc1Cl.Cl [GSK1576028A]
AXL; [1]
  potency estimated from few doses: 732 nM
FYN; [1]
  potency estimated from few doses: 369 nM
LYN; [1]
  potency estimated from few doses: 1010 nM
ULK1; [1]
  potency estimated from few doses: 1420 nM
